From PMC12670160, “A drug-repurposing screen of FDA- and EMA-approved drugs identifies two NF-κB inhibitors active against eumycetoma” (Journal of Antimicrobial Chemotherapy, 2025)
Structures can show the parent of a compound that is named as a salt. Where two headings read alike, the source gives them in different places. In all, about 5,300 compounds went through this assay and about 130 (2.5%) showed an effect of 50% or more. This is one part of a sample in which strong results are shown more often than they occur. Peptide text beside a SMILES is read from it. * marks the point of attachment. PhAc = O=C(Cc1ccccc1)*

Tested on: M. mycetomatis strain mm55
Conditions: primary screen, metabolic activity vs growth control, 96 h, 2 µM, inhibitor

C[C@@H]1O[C@@]2(CS1)CN1CCC2CC1.C[C@H]1O[C@]2(CS1)CN1CCC2CC1.Cl [ONC0002680, cevimeline]
% viability: 67.14%

CCCCCCCCCCC(CO)CCCCCCCC (stereo not shown) [ONC0003687, 2octyldodecan1ol]
% viability: 64.53%

COC(=O)c1cc(OC)c2c(c1-c1c(CO)cc(OC)c3c1OCO3)OCO2 [ONC0002187, bicyclol]
% viability: 70.1%

Nc1ncnc2c1ncn2[C@@H]1O[C@H](CO)C[C@H]1O [ONC0003004, cordycepin]
% viability: 108%

COc1ccccc1N1CCN(CCN2C(=O)CC3(CCCC3)CC2=O)CC1 [ONC0002563, bmy7378]
% viability: 52.22%

O=c1[nH]c(=O)c2[nH]c(=O)[nH]c2[nH]1 [ONC0003522, uricacid]
% viability: 130.7%

CCC(=O)O[C@@H](OP(=O)(CCCCc1ccccc1)CC(=O)N1C[C@H](C2CCCCC2)C[C@H]1C(=O)O)C(C)C (stereo partly shown) [ONC0005007, fosinopril sodium monopril]
% viability: 152.1%

CCCCC(CC)CNC(=N)NC(=N)NCCCCCCNC(=N)NC(=N)NCC(CC)CCCC (stereo not shown) [Alexidine dihydrochloride]
% viability: 2.643%

O=c1[nH]cnc2c1ncn2[C@H]1CC[C@@H](CO)O1 [ONC0004781, didanosine videx]
% viability: 107%

CC(=O)O[C@@H]1CC[C@@]2(C)[C@@H](CC[C@]3(C)[C@@H]2C(=O)C=C2[C@@H]4[C@@H](C)[C@H](C)CC[C@]4(C)CC[C@]23C)[C@@]1(C)C(=O)O [ONC0002083, akba]
% viability: 67.6%

CCC(C)n1ncn(-c2ccc(N3CCN(c4ccc(OCC5COC(Cn6cncn6)(c6ccc(Cl)cc6Cl)O5)cc4)CC3)cc2)c1=O (stereo not shown) [Itraconazole hydrochloride]
% viability: 4.9%

CCCN(CCC)CCc1ccc(OC)c(OCCc2ccccc2)c1 [ONC0000866, ne100]
% viability: 62.29%

N=C(N)N=Nc1ccc(NNC(=N)S)cc1 [ONC0002980, ambazone]
% viability: 75.31%

O=C(O)c1ccc(OCCn2ccnc2)cc1 [ONC0003331, dazoxiben]
% viability: 112.5%

O=C(CCCN1CCC(n2c(O)nc3ccccc32)CC1)c1ccc(F)cc1 [ONC0002014, benperidol]
% viability: 79.93%

CC[C@@H]([C@H](C)O)n1ncn(-c2ccc(N3CCN(c4ccc(OC[C@@H]5CO[C@@](Cn6cncn6)(c6ccc(F)cc6F)C5)cc4)CC3)cc2)c1=O [Posaconazole]
% viability: 0.7626%

COc1ccccc1CC(=N)N1C[C@@H]2C(=O)CCC(c3ccccc3)(c3ccccc3)[C@@H]2C1 [ONC0001413, rp67580]
% viability: 48.12%

CC1(C)[C@@H](O)CC[C@]2(C)[C@H]3C(=O)C=C4[C@@H]5C[C@@](C)(C(=O)O)CC[C@]5(C)CC[C@@]4(C)[C@]3(C)CC[C@@H]12 [ONC0003205, enoxolone]
% viability: 101.1%

Nc1ncnc2c1ncn2[C@H]1CC[C@@H](CO)O1 [ONC0003689, 23dideoxyadenosine]
% viability: 49.81%

CCN(CC)S(=O)(=O)c1ccc(C(=O)O)cc1 [ONC0004305, etebenecid]
% viability: 97.53%

CC(C)c1ccc2c(c1)CC[C@H]1[C@](C)(CN)CCC[C@]21C [ONC0000210, lylamine]
% viability: 63.87%

CN[C@@H](C)C(=O)N[C@H]1CCCC[C@H]2CCC(C(=O)N[C@@H](c3ccccc3)c3cn(CCCCc4ccc(CCCCn5cc([C@@H](NC(=O)[C@@H]6CC[C@@H]7CCCC[C@H](NC(=O)[C@H](C)NC)C(=O)N76)c6ccccc6)nn5)cc4)nn3)N2C1=O (stereo partly shown) [ONC0003931, sm164]
% viability: 63.69%

CC(=O)N1CCN(c2ccc(OCC3COC(Cn4ccnc4)(c4ccc(Cl)cc4Cl)O3)cc2)CC1 (stereo not shown) [Ketoconazole]
% viability: 1.788%

CCCCCCCCCCCCOS(=O)(=O)O [ONC0004120, dodecylsulfate]
% viability (Madurella mycetomatis metabolic activity at 2µM (%)): 112%

CCOC(=O)[C@H](CCc1ccccc1)N[C@@H](C)C(=O)N1CCC[C@H]1C(=O)O [ONC0000561, enalapril maleate]
% viability: 109.8%

C[C@H](N[C@@H](CCc1ccccc1)C(=O)O)C(=O)N1CCC[C@H]1C(=O)O [ONC0003897, enalaprilat]
% viability: 70.49%

COC(=O)c1ccccc1O [ONC0003750, methylsalicylate]
% viability: 102.4%

CC1(C)[C@@H](OC(=O)CCC(=O)O)CC[C@]2(C)[C@H]3C(=O)C=C4[C@@H]5C[C@@](C)(C(=O)O)CC[C@]5(C)CC[C@@]4(C)[C@]3(C)CC[C@@H]12 [ONC0000604, carbenoxolone sodium]
% viability: 49.18%

CCOC(=O)CNC(=O)[C@@H]1CCCN1C(=O)Cc1ccccc1 [ONC0001144, omberacetam] (PhAc-Pro-Gly-OEt)
% viability: 45.25%

CC(C)N1CCN(c2ccc(OC[C@@H]3CO[C@@](Cn4cncn4)(c4ccc(Cl)cc4Cl)O3)cc2)CC1 [ONC0002390, terconazole]
% viability: 66.82%

N[C@@H]1CON=C1O [ONC0000314, cycloserine d]
% viability: 88.4%

COc1cc(N2CCN(C(C)=O)CC2)ccc1Nc1ncc(Cl)c(Nc2ccc(N3CCN(C(C)=O)CC3)cc2OC)n1 [ONC0003574, krca0008]
% viability: 122%

O=P(O)(O)C(O)(Cc1cnc2ccccn12)P(=O)(O)O [ONC0000278, minodronic acid hydrate]
% viability: 88.21%

CSc1ccccc1Nc1nc(N2CCNCC2)nc2c(NCC3CC3)ncnc12.Cl [ONC0001097, khkin1 hydrochloride]
% viability: 76.94%

COC(=O)c1cc(OC)c2c(c1-c1c(C(=O)OC)cc(OC)c3c1OCO3)OCO2 [ONC0003333, bifendate]
% viability: 41.54%

N[C@@H]1C[C@H]1c1ccccc1 (racemic) [ONC0000562, tranylcypromine sulfate]
% viability: 104.4%

NC(CC(F)C(=O)O)C(=O)O (stereo not shown) [ONC0003677, 4fluorodlglutamic acid]
% viability: 63.49%
